The panel holds about 83,000 compounds, 20% with a hit somewhere; the sample as a whole holds those more often.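 The endpoint reported here, percent growth, reads 100 for growth as untreated, 0 for no net growth and -100 for all cells dead.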
What was measured:
Assay in all cases: NCI-60 one-dose screen, 48 h (100 = growth as untreated, 0 = no growth, -100 = all killed)
Settings in all cases: 10 µM unless noted; active means growth percent below 10; inactive means the rest
NCI-H23 lung = tested on: NCI-H23 lung
NCI-H226 lung = tested on: NCI-H226 lung
NCI-H322M lung = tested on: NCI-H322M lung
HOP-62 NSCLC = tested on: HOP-62 NSCLC
NCI-H460 lung = tested on: NCI-H460 lung
HOP-92 NSCLC = tested on: HOP-92 NSCLC
NCI-H522 lung = tested on: NCI-H522 lung
A549/ATCC NSCLC = tested on: A549/ATCC NSCLC
786-0 renal = tested on: 786-0 renal
COLO 205 colon = tested on: COLO 205 colon
DU-145 prostate = tested on: DU-145 prostate
MALME-3M melanoma = tested on: MALME-3M melanoma
MDA-MB-231 breast = tested on: MDA-MB-231 breast
SF-268 CNS = tested on: SF-268 CNS
SF-295 CNS = tested on: SF-295 CNS
SF-539 CNS = tested on: SF-539 CNS
M14 melanoma = tested on: M14 melanoma
RXF 393 renal = tested on: RXF 393 renal
UACC-257 melanoma = tested on: UACC-257 melanoma
K-562 leukemia = tested on: K-562 leukemia

Measured: growth

Cn1c(=O)c2nc3c(=O)n(C)c(=O)n(C)c3nc2n(C)c1=O
inactive: NCI-H23 lung 95.1% | NCI-H226 lung 107% | NCI-H322M lung 101% | HOP-62 NSCLC 93% | NCI-H460 lung 102% | HOP-92 NSCLC 127% | NCI-H522 lung 93.8% | A549/ATCC NSCLC 126% | 786-0 renal 91.2% | COLO 205 colon 126% | DU-145 prostate 117% | MALME-3M melanoma 120% | MDA-MB-231 breast 109% | SF-268 CNS 108% | SF-295 CNS 107% | SF-539 CNS 91.7% | M14 melanoma 97%

CC(=O)Nc1ccc(/C=C2\SC(=S)N(/C=C(\C(C)=O)C(N)=O)C2=O)cc1
inactive: NCI-H23 lung 97.5% | NCI-H226 lung 86.2% | NCI-H322M lung 102% | HOP-62 NSCLC 82.5% | NCI-H460 lung 99.4% | HOP-92 NSCLC 68.2% | NCI-H522 lung 84.2% | A549/ATCC NSCLC 84.9% | 786-0 renal 88.1% | COLO 205 colon 92.1% | DU-145 prostate 106% | MALME-3M melanoma 87.8% | MDA-MB-231 breast 98.9% | RXF 393 renal 93% | SF-268 CNS 96.2% | SF-295 CNS 93.6% | SF-539 CNS 92.5% | UACC-257 melanoma 87.8% | M14 melanoma 81%

Cc1ccccc1CC(N)C(=O)O (stereo not drawn)
inactive: NCI-H23 lung 98.2% | NCI-H226 lung 115% | NCI-H322M lung 98.6% | HOP-62 NSCLC 103% | NCI-H460 lung 109% | HOP-92 NSCLC 92.3% | NCI-H522 lung 112% | A549/ATCC NSCLC 107% | 786-0 renal 107% | COLO 205 colon 114% | K-562 leukemia 115% | MALME-3M melanoma 116% | MDA-MB-231 breast 116% | RXF 393 renal 137% | SF-268 CNS 101% | SF-295 CNS 99.6% | SF-539 CNS 116% | UACC-257 melanoma 109%

O=C(c1cccc(C(=O)c2ccc3c4c(cccc24)C(=O)N(c2ccccc2)C3=O)c1)c1ccc2c3c(cccc13)C(=O)N(c1ccccc1)C2=O
inactive: NCI-H23 lung 82.6% | NCI-H226 lung 78.6% | NCI-H322M lung 113% | HOP-62 NSCLC 101% | NCI-H460 lung 104% | HOP-92 NSCLC 85.5% | NCI-H522 lung 85% | A549/ATCC NSCLC 103% | 786-0 renal 106% | COLO 205 colon 102% | K-562 leukemia 89.8% | MALME-3M melanoma 101% | MDA-MB-231 breast 91.1% | RXF 393 renal 102% | SF-268 CNS 97.2% | SF-295 CNS 103% | SF-539 CNS 98.7% | UACC-257 melanoma 92% | M14 melanoma 99.2%

CCOC(=O)/C(C#N)=C\c1c[nH]c2ccccc12
inactive: NCI-H23 lung 86.5% | NCI-H226 lung 79.8% | NCI-H322M lung 110% | HOP-62 NSCLC 80.7% | NCI-H460 lung 109% | HOP-92 NSCLC 81.6% | NCI-H522 lung 70.4% | A549/ATCC NSCLC 105% | 786-0 renal 114% | COLO 205 colon 98.7% | DU-145 prostate 111% | MALME-3M melanoma 116% | MDA-MB-231 breast 80.9% | SF-268 CNS 101% | SF-295 CNS 107% | SF-539 CNS 103% | UACC-257 melanoma 105% | M14 melanoma 97.1%

CCOC(=O)/C(O)=C(\C=N\C(=S)Nc1ccc(Cl)c(Cl)c1)C(=O)OCC
inactive: NCI-H23 lung 87.3% | NCI-H226 lung 75.2% | NCI-H322M lung 106% | HOP-62 NSCLC 94.3% | NCI-H460 lung 106% | HOP-92 NSCLC 95.5% | NCI-H522 lung 71.4% | A549/ATCC NSCLC 101% | 786-0 renal 115% | COLO 205 colon 92.9% | K-562 leukemia 92.7% | MALME-3M melanoma 89.3% | MDA-MB-231 breast 94.3% | RXF 393 renal 97.9% | SF-268 CNS 104% | SF-295 CNS 105% | SF-539 CNS 73.9% | UACC-257 melanoma 98.6% | M14 melanoma 93.2%

CC(=O)C1C(=O)C(=O)N(c2cccc([N+](=O)[O-])c2)C1=O (stereo not drawn)
inactive: NCI-H23 lung 99% | NCI-H226 lung 92.3% | NCI-H322M lung 114% | HOP-62 NSCLC 105% | NCI-H460 lung 105% | HOP-92 NSCLC 95.6% | NCI-H522 lung 104% | A549/ATCC NSCLC 109% | 786-0 renal 96.8% | COLO 205 colon 111% | K-562 leukemia 112% | MALME-3M melanoma 124% | MDA-MB-231 breast 107% | RXF 393 renal 110% | SF-268 CNS 109% | SF-295 CNS 107% | SF-539 CNS 108% | UACC-257 melanoma 97.4% | M14 melanoma 104%

CCOc1ccc(NC(=S)N2CCC(CCCC3CCN(C(=S)Nc4ccc(OCC)cc4)CC3)CC2)cc1
inactive: NCI-H23 lung 75.8% | NCI-H226 lung 77.1% | NCI-H322M lung 100% | HOP-62 NSCLC 104% | NCI-H460 lung 91.5% | HOP-92 NSCLC 59.2% | NCI-H522 lung 77.7% | A549/ATCC NSCLC 83.3% | COLO 205 colon 110% | DU-145 prostate 95.9% | K-562 leukemia 61.5% | MALME-3M melanoma 80.1% | MDA-MB-231 breast 92.4% | RXF 393 renal 110% | SF-268 CNS 83.1% | SF-295 CNS 84.6% | SF-539 CNS 106% | UACC-257 melanoma 83.1% | M14 melanoma 97.9%

Source: PubChem BioAssay (NCI)
